# PubChem BioAssay (NCI)
# The panel holds about 83,000 compounds, 20% with a hit somewhere; the sample as a whole holds those more often.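 48-hour exposure, single concentration, 96-well plates; percent growth endpoint where 0 means no net growth. Active: below 10.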 Values without a mark were called inactive. The source made the active and inactive calls.
# Tested on: SNB-19 CNS
# Experiment: NCI-60 one-dose screen, 48 h (100 = growth as untreated, 0 = no growth, -100 = all killed)
# Settings: 10 µM unless noted
row,Compound,growth
1,O=C1Nc2ccccc2/C1=C/c1cccn1CCCCn1c2ccccc2c(=O)c2ccccc21,98.4%
2,O=C1/C(=C/c2ccccc2Br)COc2ccc(O)cc21,75%
3,O=S(=O)(Nc1ccc(Cl)c(C(F)(F)F)c1)c1ccc(-c2cnc(C3CC3)o2)cc1,18.3%
4,Cc1cc(=O)oc2cc(OCc3nn4c(Nc5nc6ccccc6s5)c(-c5ccccc5)nc4s3)ccc12,74.7%
5,COC(=O)c1c(C)c2n(c1C)C(=O)C(c1ccccc1)=C2,85.7%
6,C#CCOC(=O)/C=C/c1cn(-c2ccccc2)nc1-c1ccc(OC)cc1,99.5%
7,Cc1c2cnccc2c(C)c2c1c1cc(C#N)ccc1n2C,-1.41% (active)
8,COC(=O)c1cc(N=C2NC(=O)/C(=C/C=C/c3ccccc3)S2)ccc1O,30.4%
9,Cc1ccc2c(Cn3cc(CSc4nc5ccccc5o4)nn3)cc(=O)oc2c1,105%
10,O=C(CSc1nnc(-c2cnccn2)n1-c1ccccc1)c1ccc(Cl)cc1,101%
11,NS(=O)(=O)c1ccccc1NC(=O)Nc1nc2ccccc2s1,98%
12,CCOC(=O)C1=C(N)Oc2c(sc3c(F)cccc23)C1c1ccc(O)cc1 (centres undefined),48.9%
13,COc1ccc(/C=C/C(=O)c2ccc(Nc3ccnc4cc(Cl)ccc34)cc2)cc1,87.1%
14,Cc1cc(S(=O)(=O)/N=C(\N)n2nc(C)c(C)c2C)c(SCc2ccccc2)cc1Cl,89.9%
15,COc1ccc(/C=C(\C#N)n2nnc3cc(Cl)ccc32)cc1,9.63% (active)
16,CSc1nnc(-c2cc3c([nH]c4ccccc43)c(-c3cccc(O)c3)n2)n1-c1ccccc1,38.6%
17,O=C(O)c1ccc(-n2cc(/C=N/Nc3ccccc3)c(-c3ccc(F)cc3F)n2)cc1,84.3%
18,O=C(/C=C/c1cccc(Cl)c1)c1ccc(Nc2nc(Nc3ccc(F)cc3)nc(Nc3ccc(Cl)cc3)n2)cc1,118%
19,CCn1cc(C(=O)NNC(=S)Nc2ccc(C)cc2)c(=O)c2ccc(C)nc21,102%
20,CC(C)(Sc1cc(C(C)(C)C)c(OC(=O)CCCC(=O)O)c(C(C)(C)C)c1)Sc1cc(C(C)(C)C)c(OC(=O)CCCC(=O)O)c(C(C)(C)C)c1,29.6%

row,Compound,growth
1,O=C(O)c1cn(C2CC2)c2cc(N3CCN(C(=O)N(c4ccccc4)c4nc(-c5ccccc5)cs4)CC3)c(F)cc2c1=O,15.7%
2,Cc1cccc(/C=C/c2c(C(=O)/C=C/c3ccccc3)c(C)nc3ccccc23)c1,-80.5% (active)
3,O=C(CSc1oc(-c2ccccc2)nc1S(=O)(=O)c1ccccc1)Nc1ccc(F)cc1,93.5%
4,O=C(/C=C/c1ccccc1)Nc1ncc(Cc2ccccc2Cl)s1,30.5%
5,O=C(Nc1cccc(Cl)c1)Nc1cccc(Cn2c(=O)[nH]c3ccc(Oc4ncccn4)cc3c2=O)c1,55.6%
6,Cc1ccc2c(c1)=C/C(=C\c1cc(-c3ccccc3)oc1O)C(=O)N=2,107%
7,c1ccc(Cn2cc3c(c2)-c2oncc2CC3)cc1,35.7%
8,CCN(CC)c1ccc(\C=N/N=C(N)/C(N)=N\N=C/c2ccc(N(CC)CC)cc2)cc1,113%
9,Nc1ncc(-c2ccc3ncnc(Nc4cccc(Cl)c4)c3c2)cn1,59.4%
10,c1ccc([P+](c2ccccc2)(c2ccccc2)c2ccc3c4ccc([P+](c5ccccc5)(c5ccccc5)c5ccccc5)c5cccc(c6cccc2c63)c54)cc1,12.5%
11,Cc1ccc(NC(=O)Cn2cc(CN3CCN(c4ccnc5cc(Cl)ccc45)CC3)nn2)cc1,89.2%
12,O=C(Nc1nc(-c2ccc(Cl)cc2)nc2c1sc(=S)n2-c1ccccc1)C(F)(F)F,61.5%
13,COCCn1cc(-c2csc(-c3cn(C)c4ccc(Br)cc34)n2)c2cccnc21,78.5%
14,C#CCOc1ccc2ncnc(Nc3ccc(NC(=O)C=C)cc3)c2c1,17.6%
15,Cn1cc(-c2csc(-c3c[nH]c4ccc(Br)cc34)n2)c2ccnc(Cl)c21,81.7%
16,Nc1ncnc2c1c(-c1cccc(Cl)c1)nn2CC(=O)N1CCOCC1,93.9%
17,CCSc1oc(-c2ccccc2)nc1[P+](c1ccccc1)(c1ccccc1)c1ccccc1,12.4%
18,O=S(=O)(Nc1cc(F)cc(Cl)c1)c1ccc(-c2cnc(C3CC3)o2)cc1,30.4%
19,COc1cc2oc(-c3cccc(NC(=O)c4ccccc4)c3)cc(=O)c2c(OC)c1OC,91.4%

# Tested on: U251 CNS
# Experiment: as above
# Settings: 10 µM unless noted
row,Compound,growth
1,O=C1Nc2ccccc2/C1=C/c1cccn1CCCCn1c2ccccc2c(=O)c2ccccc21,95.1%
2,O=C1/C(=C/c2ccccc2Br)COc2ccc(O)cc21,46.1%
3,O=S(=O)(Nc1ccc(Cl)c(C(F)(F)F)c1)c1ccc(-c2cnc(C3CC3)o2)cc1,4.81% (active)
4,Cc1cc(=O)oc2cc(OCc3nn4c(Nc5nc6ccccc6s5)c(-c5ccccc5)nc4s3)ccc12,96.7%
5,COC(=O)c1c(C)c2n(c1C)C(=O)C(c1ccccc1)=C2,93.2%
6,C#CCOC(=O)/C=C/c1cn(-c2ccccc2)nc1-c1ccc(OC)cc1,83.1%
7,Cc1c2cnccc2c(C)c2c1c1cc(C#N)ccc1n2C,-10.5% (active)
8,COC(=O)c1cc(N=C2NC(=O)/C(=C/C=C/c3ccccc3)S2)ccc1O,22.6%
9,Cc1ccc2c(Cn3cc(CSc4nc5ccccc5o4)nn3)cc(=O)oc2c1,113%
10,O=C(CSc1nnc(-c2cnccn2)n1-c1ccccc1)c1ccc(Cl)cc1,93.7%
11,NS(=O)(=O)c1ccccc1NC(=O)Nc1nc2ccccc2s1,99.1%
12,CCOC(=O)C1=C(N)Oc2c(sc3c(F)cccc23)C1c1ccc(O)cc1 (centres undefined),37.9%
13,COc1ccc(/C=C/C(=O)c2ccc(Nc3ccnc4cc(Cl)ccc34)cc2)cc1,84.9%
14,Cc1cc(S(=O)(=O)/N=C(\N)n2nc(C)c(C)c2C)c(SCc2ccccc2)cc1Cl,60.8%
15,COc1ccc(/C=C(\C#N)n2nnc3cc(Cl)ccc32)cc1,5.37% (active)
16,CSc1nnc(-c2cc3c([nH]c4ccccc43)c(-c3cccc(O)c3)n2)n1-c1ccccc1,32.3%
17,O=C(O)c1ccc(-n2cc(/C=N/Nc3ccccc3)c(-c3ccc(F)cc3F)n2)cc1,85.9%
18,O=C(/C=C/c1cccc(Cl)c1)c1ccc(Nc2nc(Nc3ccc(F)cc3)nc(Nc3ccc(Cl)cc3)n2)cc1,112%
19,NC(=O)c1cccc(-n2ccc3cc(NC(=O)c4ccc(N5CCOCC5)c(C(F)(F)F)c4)ccc32)n1,44.1%
20,CCn1cc(C(=O)NNC(=S)Nc2ccc(C)cc2)c(=O)c2ccc(C)nc21,93.9%

row,Compound,growth
1,CC(C)(Sc1cc(C(C)(C)C)c(OC(=O)CCCC(=O)O)c(C(C)(C)C)c1)Sc1cc(C(C)(C)C)c(OC(=O)CCCC(=O)O)c(C(C)(C)C)c1,14.4%
2,O=C(O)c1cn(C2CC2)c2cc(N3CCN(C(=O)N(c4ccccc4)c4nc(-c5ccccc5)cs4)CC3)c(F)cc2c1=O,12.6%
3,Cc1cccc(/C=C/c2c(C(=O)/C=C/c3ccccc3)c(C)nc3ccccc23)c1,-94.1% (active)
4,O=C(CSc1oc(-c2ccccc2)nc1S(=O)(=O)c1ccccc1)Nc1ccc(F)cc1,93.8%
5,O=C(/C=C/c1ccccc1)Nc1ncc(Cc2ccccc2Cl)s1,27.2%
6,O=C(Nc1cccc(Cl)c1)Nc1cccc(Cn2c(=O)[nH]c3ccc(Oc4ncccn4)cc3c2=O)c1,31.3%
7,Cc1ccc2c(c1)=C/C(=C\c1cc(-c3ccccc3)oc1O)C(=O)N=2,109%
8,c1ccc(Cn2cc3c(c2)-c2oncc2CC3)cc1,28.9%
9,CCN(CC)c1ccc(\C=N/N=C(N)/C(N)=N\N=C/c2ccc(N(CC)CC)cc2)cc1,97.9%
10,Nc1ncc(-c2ccc3ncnc(Nc4cccc(Cl)c4)c3c2)cn1,43.6%
11,c1ccc([P+](c2ccccc2)(c2ccccc2)c2ccc3c4ccc([P+](c5ccccc5)(c5ccccc5)c5ccccc5)c5cccc(c6cccc2c63)c54)cc1,14%
12,Cc1ccc(NC(=O)Cn2cc(CN3CCN(c4ccnc5cc(Cl)ccc45)CC3)nn2)cc1,89.4%
13,O=C(Nc1nc(-c2ccc(Cl)cc2)nc2c1sc(=S)n2-c1ccccc1)C(F)(F)F,8.47% (active)
14,COCCn1cc(-c2csc(-c3cn(C)c4ccc(Br)cc34)n2)c2cccnc21,51.4%
15,C#CCOc1ccc2ncnc(Nc3ccc(NC(=O)C=C)cc3)c2c1,-22.9% (active)
16,Cn1cc(-c2csc(-c3c[nH]c4ccc(Br)cc34)n2)c2ccnc(Cl)c21,33.4%
17,Nc1ncnc2c1c(-c1cccc(Cl)c1)nn2CC(=O)N1CCOCC1,102%
18,CCSc1oc(-c2ccccc2)nc1[P+](c1ccccc1)(c1ccccc1)c1ccccc1,15.2%
19,O=S(=O)(Nc1cc(F)cc(Cl)c1)c1ccc(-c2cnc(C3CC3)o2)cc1,33.6%
20,COc1cc2oc(-c3cccc(NC(=O)c4ccccc4)c3)cc(=O)c2c(OC)c1OC,83.7%
